# Source: PubChem BioAssay (EPA / NIEHS)
# The source made the active and inactive calls. Rule for the calls: active = hit-call score of the fitted dose curve at least 0.9, where 1 is the maximum; inactive = score below 0.9.
# Read-out: Bcl-2 (BAX) gene, BAX (gene 581)
# Assay: LTEA_HepaRG_BAX: Life Technologies and Expression Analysis (LTEA) Assay for Bcl-2 (BAX) gene using HepaRG (AID 2283470)
# Conditions: mRNA level, 48 h; actives raise or lower the signal
# Protocol: LTEA_HepaRG is a cell based, multiplexed-readout assay that uses HepaRG, a human liver cell line, with measurements taken at 48 hours after chemical dosing on a 96-well plate.LTEA_HepaRG_BAX is one of 102 assay component(s) measured in the LTEA HepaRG cell culture assay. It is a marker of Cell proliferation, survival, death.Data from the assay component LTEA_HepaRG_BAX was analyzed into 1 endpoint. This assay endpoint, LTEA_HepaRG_BAX, was analyzed with bidirectional fitting relative to DMSO as the negative control and baseline of activity. Using a type of inducible reporter, measures of mRNA induction for gain or loss-of-signal activity can be used to understand regulation of transcription factor activity. To generalize the intended target to other relatable targets, this assay endpoint is annotated to the cell cycle intended target family, where the subfamily is Cell proliferation, survival, death.
# A total of 1060 chemcials from the ToxCast library were tested in eight-point concentration-response experiments. Cell culture and cytotoxicity assays were conducted at Thermo Fisher Scientific's Custom Services facility (Madison, WI). A single lot of human HepaRG cells (Thermo Fisher Scientific, Frederick, MD) was used for the cell culture experiments. 96-well format collagen type I coated plates of human HepaRG cells were prepared using established methods. Briefly, cryopreserved HepaRG cells were thawed, plated at a density of approximately 100,000 cells/well in HepaRG Thaw, Plate, and General Purpose media (HPRG770, Thermo Fisher Scientific), and incubated for 48 hours. 0.5% DMSO was selected as vehicle control to balance the requisite need of DMSO in HepaRG cultures to maintain differentiation (for example, baseline metabolism, proportions of hepatocytes vs. cholangiocytes), while enabling further hepatic receptor pathway activation (for example, PXR and CAR) in response to chemical exposure. 48 hours after plating, the culture medium was replaced with HepaRG Serum-Free Incudtion Media. Cells were exposed to each test chemical in duplicate and maintained in CO2 incubators for another 48 hours. Chemical plates were thawed to room temperature and 200x concentrations of treatment groups were prepared. 8-point conentration-reponse curves were made with the highest exposure at 100 uM, followed by half-log dilutions, all in 0.5% DMSO. Each test plate contained variouse controls, induction positive controls (1mM phenobarbital), cytotoxicity positive controls ([…] aflatoxin B1), vehicle controls (0.5% DMSO), and total lysis controls (0.5% DMSO). Cell morphology images were taken using an Essen IncuCyte FLR automated microscope, with six 96-well plates imaged in about 24 minutes. Images were captured and exported and JPEG files. Spent culture media was transfered to black-well plates for the LDH assay, and remaining media was sorted at -80 C for later use. Cells were treated with RLT buffer and frozen until shipped for gene expression analysis. Total RNA was isolated from the cell suspension in 75 uL of Buffer RLT (Qiagen, Germantown, MD 20874) by Quintiles/Expression Analysis (Durham, NC) using a custom isolation procedure. Total RNA from each plate well was transferred to a preamplification plate. Fluidigm's 96.96 Dynamic ArrayTM (Fluidigm, Amsterdam, the Netherlands) technology was used for gene expression analyses by quantitative reverse transcription polymerase chain reaction (qRT-PCR, performed by Quintiles/Expression Analysis, Durham, NC)89. Standard TaqManTM Assays (Applied Biosystems/ThermoFisher Scientific, Foster City, CA) were used to assess the expression of 93 genes selected based on their selectivity and sensitivity to important hepatic receptors known to be modulated by environmental chemicals; importance in human hepatocyte functionality; and hepatotoxicity. […]
Structure (SMILES),outcome,AC50
Cc1ccc(N)cc1,inactive,
C[N+](C)(C)CC1CO1 (stereo not given),inactive,
CCCCC(CC)COC(=O)c1ccc(C(=O)OCC(CC)CCCC)c(C(=O)OCC(CC)CCCC)c1 (stereo not given),inactive,
CCNS(=O)(=O)C(F)(F)C(F)(F)C(F)(F)C(F)(F)C(F)(F)C(F)(F)C(F)(F)C(F)(F)F,inactive,
N#CC(Br)Br,inactive,
Nc1ccc(Oc2ccc(N)cc2)cc1,inactive,
Nc1ccc(Cc2ccc(N)cc2)cc1,inactive,
CCCCCCCCCCCCCN1CC(C)OC(C)C1 (stereo not given),inactive,
c1ccc2c(c1)oc1ccccc12,inactive,
O=Cc1ccco1,inactive,
C1=Cc2cccc3cccc1c23,inactive,
Cc1ccc([N+](=O)[O-])cc1,inactive,
c1ccc(C2CO2)cc1 (stereo not given),inactive,
[Cl-].[Cl-].[Hg+2],inactive,
C[C@]12C=CC3=C4CCC(=O)C=C4CC[C@H]3[C@@H]1CC[C@@H]2O,inactive,
CC(O)CCO (stereo not given),inactive,
CC(C)(OOC(C)(C)c1ccccc1)c1ccccc1,inactive,
Nc1ccc(N=Nc2ccccc2)cc1,,6.31 µM (active)
CCN(CC)N=O,inactive,
CC(C)(C)C(O)(CCc1ccc(Cl)cc1)Cn1cncn1 (stereo not given),inactive,

Structure (SMILES),outcome,AC50
CC(C)(C)OOC(=O)c1ccccc1,inactive,
CS(=O)(=O)NC(=O)c1cc(Oc2ccc(C(F)(F)F)cc2Cl)ccc1[N+](=O)[O-],inactive,
CCOc1cccc(C2(N3CCN(c4ccccc4)CC3)CCC(C)CC2)c1 (stereo not given),inactive,
Clc1ccc(Cl)c(Cl)c1,inactive,
Clc1ccc(C(c2ccc(Cl)cc2)C(Cl)(Cl)Cl)cc1,inactive,
COC(=O)Nc1nc2ccccc2[nH]1,inactive,
[As]#[In],inactive,
CCCCOC(=O)c1ccccc1C(=O)OCc1ccccc1,inactive,
CN(C)c1ccc(C(=O)c2ccc(N(C)C)cc2)cc1,inactive,
Oc1ccc2ccc3cccc4ccc1c2c34,inactive,
OCCOCCO,inactive,
Clc1ccccc1Cl,inactive,
CCC(C)c1ccc(O)cc1 (stereo not given),inactive,
CCN(CC)CCO,inactive,
CCCSC(=O)N(CCC)CCC,inactive,
O=[N+]([O-])C(Br)(CO)CO,inactive,
CCCCCCCCn1sccc1=O,inactive,
Nc1ccc([N+](=O)[O-])cc1,inactive,
CN(C)[C@@H]1C(=O)C(C(N)=O)=C(O)[C@@]2(O)C(=O)C3=C(O)c4c(O)cccc4[C@@](C)(O)[C@H]3C[C@@H]12,inactive,
ClC1=C(Cl)C2(Cl)C3C(Cl)C=CC3C1(Cl)C2(Cl)Cl (stereo not given),inactive,
